Source: PubChem
LmPK inhibitor – inhibitors of Leishmania mexicana pyruvate kinase; Q27686; purified LmPK, Kinase-Glo ATP luminescence, 1 h; Potency, µM (series often up to 57.5 µM), without a hit: at the highest dose activity change, negative = inhibition, actives largely listed as inhibitors; 0.37% of 290,000 active; note: potency is the fitted concentration of half-maximal effect
Target sequence (Q27686 whole entry, looked up): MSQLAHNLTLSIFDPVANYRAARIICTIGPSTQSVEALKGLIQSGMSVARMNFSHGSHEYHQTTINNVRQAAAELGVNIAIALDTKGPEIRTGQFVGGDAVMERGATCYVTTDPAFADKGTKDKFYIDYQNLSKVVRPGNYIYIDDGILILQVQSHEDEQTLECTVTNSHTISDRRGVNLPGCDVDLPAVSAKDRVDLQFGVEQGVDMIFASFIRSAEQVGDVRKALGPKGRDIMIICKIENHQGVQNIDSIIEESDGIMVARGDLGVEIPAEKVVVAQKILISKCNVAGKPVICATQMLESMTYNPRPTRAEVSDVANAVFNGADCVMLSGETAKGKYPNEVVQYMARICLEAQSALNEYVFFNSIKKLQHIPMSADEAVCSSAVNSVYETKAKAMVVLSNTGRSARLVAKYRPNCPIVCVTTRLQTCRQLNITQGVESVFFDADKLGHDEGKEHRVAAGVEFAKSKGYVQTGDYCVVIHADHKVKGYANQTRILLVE
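0.1 nM LmPK, 0.5 mM PEP, 0.1 mM ADP; 50 mM imidazole pH 7.2, 7 mM MgCl2, 50 mM KCl; 1 h RT. Kinase-Glo luminescence readout, normalized to no-enzyme (full inhibition) and uninhibited wells.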
TbPYK inhibitor – T. brucei pyruvate kinase inhibition; TbPYK enzyme, Kinase-Glo Plus ATP luminescence, 45 min; Potency, µM (top dose mostly 76.8 µM), inactives show at the top dose activity, negative = inhibition, most hits filed as inhibitors; 0.12% of 410,000 active; AID 624173; note: potency is the fitted concentration of half-maximal effect; nearly all actives have a fitted effect of over 50% in size
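Screened from lowest to highest concentration, compounds were pinned into TbPYK/substrate mixtures, and ADP (130 uM final) was added. Plates sat at room temperature for 45 min prior to Kinase-Glo Plus detection by luminescence.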
HCMV antiviral – blocks human cytomegalovirus replication. HFF cells, HCMV-luciferase reporter, 72 h; stronger effect = lower value. activity change, negative = inhibition, % at 57.5 µM. 4.5% of 410,000 active. AID 1259415; in the data active = activity change below about -60%; inconclusive = no clear call, values can overlap the other calls; inactive = above about -39%
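Screen run at 2 compound doses on HFFs infected with reporter HCMV, MOI 1 PFU/cell. Luciferase activity from cell lysates at 72 h post infection gave inhibition relative to buffer-only and Salinomycin wells.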
Vaccinia mCherry – vaccinia inhibition (mCherry reporter). Vaccinia virus mCherry reporter infection, fluorescence. Potency, µM (titrated, usually from 36.5 µM), inactives show at the top dose activity change, negative = inhibition, usual class: inhibitors. 0.63% of 310,000 active; calls by dose curve; tested in A549 cells; note: potency is the fitted concentration of half-maximal effect; nearly all actives have a fitted effect of over 35% in size
VACV Venus inh – inhibitors of vaccinia virus (Venus reporter); Vaccinia virus Venus reporter expression, fluorescence; Potency, µM (series often up to 36.5 µM), for inactives: at the highest dose activity change, negative = inhibition, actives largely listed as inhibitors; 0.46% of 330,000 active; calls by dose curve; tested in A549 cells; note: potency is the fitted concentration of half-maximal effect; nearly all actives have a fitted effect of over 30% in size
An asterisk follows results filed as active; i = inactive; ? = inconclusive; nt = no result given; + = active, no number; [ ] = remark or other dose. The list is not random: actives were taken first. Their share in the collection is about 5%. Unless noted, calls come from the whole dose curve; as a rule, active = well fitted curve in the direction sought with a large enough effect; inconclusive = small, poorly fitted or top-dose-only effect, or another doubt; inactive = no such curve, though single readings can be large; an effect the other way counts as inactive or inconclusive. % is set by controls: 0 for no effect and ±100 for the full control effect.

SMILES	LmPK inhibitor	TbPYK inhibitor	HCMV antiviral	Vaccinia mCherry	VACV Venus inh
CCN(CC)C(=O)c1sc2nc(-c3cccs3)cc(-c3cccs3)c2c1N	6.6%	-16.2%	-64.0*	nt	nt
CCCCN(C)CC(O)Cn1cc(/C=C/C(=O)c2ccc(OCC)cc2)c2ccccc21 (stereo unspecified)	-1.5%	3.9%	-106.7*	?	?
CN(C)CCCN(C(=O)c1ccc2c(c1)CCCC2)c1nc2ccc(Cl)cc2s1	0.8%	-6.7%	-78.6*	?	?
CCNC(=O)C1CCCN(c2nnc(C)c3c(C)n(-c4ccc(C)cc4)nc23)C1 (stereo unspecified)	nt	-1.8%	-27.5	-17.7%	-15.0%
Cc1ccc(NS(=O)(=O)c2ccc(N3CCN(c4ccc(O)cc4)CC3)c([N+](=O)[O-])c2)c(C)c1	-1.5%	?	-63.9*	-25.2%	-24.3%
CCn1cnc2scc(-c3ccccc3)c2c1=O	1.4%	3.9%	1.9	nt	nt
O=C(Cn1nc(-c2ccc(N3CCOCC3)c([N+](=O)[O-])c2)c2ccccc2c1=O)N1CCCCC1	3.0%	1.4%	28.7	nt	nt
CN(C)CCCNC(=O)C[C@H]1C[C@H](C(=O)N2CCOCC2)[C@@]2(CCC3CCCC3)c3[nH]c4cc(-c5ccco5)ccc4c3CCN2C1=O	nt	-10.2%	?	?	12.6µM*
Cc1cc(=O)oc2cc(NC(=O)c3cc4ccccc4o3)ccc12	6.9%	nt	79.2	nt	nt
O=C(Nc1cccc(Cl)c1N1CCCC1)c1ccc([N+](=O)[O-])o1	4.1%	0.1%	1.9	-11.0%	-10.6%
CC(=O)Oc1ccc2ccc(=O)oc2c1	3.4%	2.6%	9.8	100µM*	0.0025µM*
Cn1c(SCc2cccnc2)nc2c(c1=O)SCC2	-0.2%	-8.4%	-25.4	i	-8.6%
O=S(=O)(NC1CC1)c1cccc(S(=O)(=O)N2CCCC2)c1	4.5%	-7.3%	-2.9	nt	-18.3%
CCOc1cc(/C=C/C(=O)NCCc2ccc(S(N)(=O)=O)cc2)ccc1OCC(C)C	10.5%	-1.9%	-34.0	nt	nt
O=C(Nc1ccc(OC(F)(F)F)cc1)N1CCN(c2ccnc3cc(Cl)ccc23)CC1	5.1%	0.4%	-84.7*	nt	nt
CC1Sc2ccc(S(=O)(=O)N3CCC(C(=O)Nc4cccc(Cl)c4)CC3)cc2NC1=O (stereo unspecified)	-0.5%	-5.0%	-99.9*	?	?
O=C(CCl)Nc1cccc(Oc2cnccn2)c1	0.2%	5.0%	?	nt	nt
Cn1c(CC(=O)Nc2ccccc2)nnc1SCC(=O)NC1=NCCS1	-8.1%	-8.2%	-3.8	-14.1%	-4.6%
COc1ccccc1C(=O)NCC(=O)Nc1ccc2c(c1)OCO2	nt	-0.3%	-0.5	i	-5.6%
O=C(OCc1cc2ccccc2[nH]c1=O)C1CCCO1 (stereo unspecified)	-1.5%	-3.9%	32.9	-17.4%	-1.3%
O=C(CNc1ccccc1Cl)Nc1cc(S(=O)(=O)N2CCOCC2)ccc1Cl	nt	-9.1%	-13.4	nt	nt
Cn1cccc1/C=N\NC(=O)Cc1ccc(Br)c2ccccc12	2.3%	1.1%	-79.9*	nt	nt
CCN(CC(=O)Nc1ccc(NC(C)=O)cc1)C(=O)C1CCN(C(=O)c2ccccc2C)CC1	nt	5.4%	0.6	-8.8%	-2.2%
CCCNC(=O)C1(C)CCCN(Cc2ccccc2Cl)C1 (stereo unspecified)	nt	-1.9%	-76.8*	38.1%	-1.4%
Oc1cc(NCCc2cccnc2)cc2cccnc12	nt	-0.9%	-73.9*	nt	nt
SMILES	LmPK inhibitor	TbPYK inhibitor	HCMV antiviral	Vaccinia mCherry	VACV Venus inh
Cc1nc2ccc(S(=O)(=O)N(C)CC(=O)Nc3ccccc3F)cc2s1	2.1%	-0.2%	43.1	i	-10.8%
NC(=O)c1ccsc1NC(=O)CSc1ccccc1F	0.0%	0.6%	-0.2	-1.8%	-8.0%
COC(=O)c1ccc(-n2c(C)cc(C(=O)CCl)c2C)cc1	0.3%	-1.4%	-84.5*	nt	nt
CCOc1ccccc1C(=O)Nc1ccc2nc3n(c(=O)c2c1)CCCCC3	-2.8%	-1.2%	?	nt	nt
CC(C)(C)S(=O)(=O)N1Cc2ccc(CO)cc2[C@@H]1CCO	nt	5.2%	15.2	-20.5%	-16.0%
CN(C)CCCN(C(=O)c1ccc(S(=O)(=O)N2CCc3ccccc32)cc1)c1nc2c(Cl)cccc2s1	-10.3%	-9.1%	-4.1	-13.7%	?
CCC(Cc1ccccc1)NS(=O)(=O)c1ccc2c(c1)NC(=O)C(C)S2 (stereo unspecified)	-10.3%	-3.4%	-86.4*	-4.9%[7.34 µM]	-8.3%[7.34 µM]
COc1ccc(-c2csc3ncnc(NCCO)c23)cc1	6.9%	3.4%	-86.6*	nt	nt
COc1ccccc1CNc1nc(NCc2ccccc2OC)c2sccc2n1	nt	-3.8%	-90.6*	?	?
CCS(=O)(=O)c1ncc(Cl)c(C(=O)Nc2c(C(=O)Nc3cccc(C)c3)oc3ccccc23)n1	nt	3.3%	19.0	-19.8%	-8.8%
Cc1ccc2nc(NC(=O)c3ccc(Br)o3)sc2c1	-10.2%	-1.7%	64.6	nt	nt
COc1ccc(N=Cc2c(O)c3ccccc3oc2=O)cc1	15.8µM*	-15.7%	?	nt	nt
O=C1c2ccccc2C(=O)N1CCC1=CCCCC1	-2.9%	1.9%	38.9	-15.9%	-6.3%
CCCCCOC(=O)C1C(c2ccccc2)C(C(=O)O)C1c1ccccc1 (stereo unspecified)	1.5%	-4.7%	-93.1*	-11.2%	-5.4%
CCN1C(=O)/C(=C\c2nc3ccccc3c(=O)n2-c2ccccc2)c2ccccc21	-0.3%	-10.4%	-99.1*	-25.8%	-9.1%
O=C(CNS(=O)(=O)c1ccc(F)cc1)N1CCOCC1	-7.9%	-8.8%	14.4	-5.8%	3.2%
CCn1cc(CN(C)S(=O)(=O)c2cccc([N+](=O)[O-])c2)cn1	6.1%	-7.2%	8.8	-8.9%	-12.1%
Nc1c(C(=O)c2ccc(F)cc2)sc(Nc2ccccc2F)c1S(=O)(=O)c1ccc(Br)cc1	nt	-4.6%	-70.7*	-6.3%	-26.1%
Cc1csc(NC(=O)C2CC(=O)N(c3ccc4c(c3)OCCO4)C2)n1 (stereo unspecified)	nt	-8.5%	14.4	nt	nt
CCc1ccc(NC(=O)c2ccc(F)c(S(=O)(=O)N(C)C3CCCCC3)c2)cc1	nt	2.4%	-98.3*	?	?
COc1cc(C(=O)N2CCN(C(=O)C3COc4ccccc4O3)CC2)cc(OC)c1OC (stereo unspecified)	4.3%	-4.3%	-17.4	-14.1%	-10.2%
Fc1ccc(NC(=S)Nc2ccc(Br)cc2)cc1	1.4%	3.8%	-78.5*	?	?
COc1ccc(/C=C(\C#N)c2nc3ccc(C)cc3[nH]2)cc1Oc1ccc(C(F)(F)F)cc1[N+](=O)[O-]	0.1%	-0.8%	-67.9*	-9.1%	-4.7%
Cc1nc(CN2CCN(C(=O)NC3(c4ccccc4)CC3)CC2)cs1	-8.6%	-3.5%	-77.0*	-6.9%	-13.0%
O=C(COc1ccccc1[N+](=O)[O-])Nc1ccc(Br)cc1	4.6%	3.7%	18.1	-25.6%	-26.1%
